Results on 45 compounds are retold here after the antibiotic and cytotoxicity screens of Wong et al. (2023).

About 3,300 (8.5%) of roughly 39,000 compounds were called active. This excerpt belongs to a sample that is enriched for actives.

This assay relates to HepG2. As to the kind of experiment: cytotoxicity call (relative viability < 0.9). The following applies: 10 µM.
For the compound `O=C1O[C@@H](c2ccccc2)[C@@H](c2ccccc2)N2[C@@H](c3ccc(O)cc3)[C@]3(C(=O)Nc4ccc(C#CC5=CCCCC5)cc43)[C@@H](C(=O)O)[C@H]12`, the cytotoxicity call was “inactive”.

Consider `CNC[C@@H]1Oc2c(NS(=O)(=O)c3cn(C)cn3)cccc2C(=O)N([C@H](C)CO)C[C@@H]1C`, for which the cytotoxicity call was “inactive”.

For `C[C@H](CO)N1C[C@H](C)[C@@H](CN(C)Cc2ccc(C(=O)O)cc2)OCCCC[C@H](C)Oc2ccc(NS(=O)(=O)c3ccccc3)cc2C1=O`, the cytotoxicity call was “inactive”.

With `COc1cccc(NC(=O)N(C)C[C@H]2Oc3cc(C#CC4(O)CCCC4)ccc3S(=O)(=O)N([C@@H](C)CO)C[C@H]2C)c1`, the cytotoxicity call is “inactive”.

As to `C[C@@H]1CCCCO[C@@H](CN(C)C(=O)Nc2ccc(F)cc2)[C@H](C)CN([C@H](C)CO)C(=O)c2cc(NC(=O)c3ccncc3)ccc2O1`, the cytotoxicity call was “inactive”.

Take `C[C@H]1CN([C@@H](C)CO)C(=O)Cc2cc(NC(=O)NC3CCCCC3)ccc2O[C@H]1CN(C)C(=O)Nc1cccc2ccccc12`: the cytotoxicity call was “active”. For the compound `COc1ccc2c3c(n(c2c1)C)[C@H](CO)N(C[C@]13CCN(CC1)C(=O)Nc1ccc(cc1F)F)C(=O)Nc1ccc(cc1)F`, the cytotoxicity call is “inactive”.

Turning to `C[C@@H]1CN([C@@H](C)CO)C(=O)c2cc(-c3ccc(C(=O)N(C)C)cc3)cnc2O[C@@H]1CN(C)C(=O)c1cccnc1`, the cytotoxicity call is “inactive”.

Consider `COC(=O)CNC(=O)/C=C/c1ccc(OC)cc1`, for which the cytotoxicity call was “inactive”. Turning to `Nc1nc(S)c2nc[nH]c2n1`, the cytotoxicity call is “active”. Turning to `COc1ccc(S(=O)(=O)Nc2ccc3c(c2)CC(=O)N([C@@H](C)CO)C[C@@H](C)[C@@H](CN(C)S(C)(=O)=O)O3)cc1`, the cytotoxicity call is “inactive”. For the compound `Cc1noc(C)c1S(=O)(=O)Nc1ccc2c(c1)CC(=O)N([C@H](C)CO)C[C@H](C)[C@@H](CN(C)Cc1ccc(-c3ccccc3)cc1)O2`, the cytotoxicity call was “active”. Next, `Cc1ccc(CN)cc1Cl`: “inactive”; `O=C(O)C[C@H]1CC[C@@H]2[C@H](COC[C@@H](O)CN2S(=O)(=O)c2ccc(F)cc2)O1`: “inactive”; `C[C@H]1CN([C@@H](C)CO)S(=O)(=O)c2ccc(C#Cc3ccccc3)cc2O[C@@H]1CN(C)C(=O)Cc1ccccn1`: “inactive”. Next, `COc1ccc(S(=O)(=O)Nc2ccc3c(c2)C(=O)N([C@H](C)CO)C[C@H](C)[C@@H](CN(C)S(=O)(=O)c2ccc(Cl)cc2)OCCCC[C@H](C)O3)cc1`: “inactive”. `C[C@@H]1CCCCO[C@H](CN(C)Cc2ccc(C(F)(F)F)cc2)[C@@H](C)CN([C@@H](C)CO)C(=O)c2cc(NC(=O)c3ccncc3)ccc2O1`: the cytotoxicity call was “inactive”. `NCCCC[C@H](NC(=O)[C@@H]1CCCN1C(=O)[C@@H]1CSSC[C@H](N)C(=O)N[C@@H](Cc2ccccc2)C(=O)N[C@@H](Cc2ccccc2)C(=O)NC(CCC(N)=O)C(=O)N[C@@H](CC(N)=O)C(=O)N1)C(=O)NCC(N)=O` (stereo not given in full): the cytotoxicity call is “inactive”. `C[C@@H]1CN([C@H](C)CO)C(=O)c2c(c3ccccc3n2C)-c2ccccc2CO[C@H]1CN(C)C(=O)Nc1cccc(Cl)c1Cl`: the cytotoxicity call was “inactive”. Take `CC[C@H]1OC(=O)[C@H](C)[C@@H](O[C@H]2C[C@@](C)(OC)[C@@H](O)[C@H](C)O2)[C@H](C)[C@@H](O[C@@H]2O[C@H](C)C[C@H](N(C)C)[C@H]2O)[C@](C)(O)C[C@@H](C)[C@@H]2N[C@@H](COCCOC)O[C@H]([C@H]2C)[C@]1(C)O`: the cytotoxicity call is “inactive”.

Regarding `C[C@H]1CCCCO[C@@H](CN(C)C(=O)Nc2ccc3c(c2)OCO3)[C@@H](C)CN([C@@H](C)CO)C(=O)c2cc(NS(=O)(=O)c3ccc(F)cc3)ccc2O1`, the cytotoxicity call is “inactive”.

`CC=CCC(C)C(O)C1C(=O)NC(CC)C(=O)N(C)CC(=O)N(C)C(CC(C)C)C(=O)NC(C(C)C)C(=O)N(C)C(CC(C)C)C(=O)NC(C)C(=O)NC(C)C(=O)N(C)C(CC(C)C)C(=O)N(C)C(CC(C)C)C(=O)N(C)C(C(C)C)C(=O)N1C` (stereo not given): the cytotoxicity call is “active”. For the compound `C[C@H]1CCCCO[C@H](CN(C)C(=O)Nc2ccc3c(c2)OCO3)[C@@H](C)CN([C@@H](C)CO)C(=O)c2cc(NC(=O)Nc3ccc(C(F)(F)F)cc3)ccc2O1`, the cytotoxicity call was “inactive”.

Turning to `C[C@H]1CN([C@@H](C)CO)C(=O)c2cccc(NS(=O)(=O)c3cn(C)cn3)c2O[C@H]1CN(C)S(C)(=O)=O`, the cytotoxicity call is “inactive”. Next, `C[C@@H]1CCCCO[C@H](CN(C)C(=O)Nc2ccc3c(c2)OCO3)[C@@H](C)CN([C@H](C)CO)C(=O)c2cc(NC(=O)c3ccccc3)ccc2O1`: “inactive”; `COCC#Cc1ccc2c(c1)O[C@H](CN(C)Cc1ccc(F)cc1)[C@H](C)CN([C@@H](C)CO)S2(=O)=O`: “inactive”; `O=c1ccc2cc3ccoc3cc2o1`: “inactive”. Then `O=C(NC(Cc1cc(=O)[nH]c2ccccc12)C(=O)O)c1ccc(Cl)cc1` (stereo not given), with “active”. As for `CCC(=O)O[C@H]1[C@H](O[C@@H]2[C@@H](C)[C@H](O[C@H]3C[C@@](C)(OC)[C@@H](O)[C@H](C)O3)[C@@H](C)C(=O)O[C@H](CC)[C@@](C)(O)[C@H](O)[C@@H](C)C(=O)[C@H](C)C[C@@]2(C)O)O[C@H](C)C[C@@H]1N(C)C`, the cytotoxicity call was “inactive”. On to `Cc1noc(C)c1S(=O)(=O)N(C)C[C@@H]1OCCCC[C@H](C)Oc2ccc(NC(=O)Nc3ccc(C(F)(F)F)cc3)cc2C(=O)N([C@H](C)CO)C[C@H]1C`, for which the cytotoxicity call is “inactive”.

With `CO[C@H]1C[C@@H](O[C@@H]2/C(C)=C/C[C@@H]3C[C@@H](C[C@]4(CC[C@H](C)[C@@H](C5CCCCC5)O4)O3)OC(=O)[C@@H]3C=C(C)/C(=N/O)[C@H]4OC/C(=C\C=C\[C@@H]2C)[C@]43O)O[C@@H](C)[C@@H]1O`, the cytotoxicity call is “inactive”. As for `C[C@@H]1CN([C@H](C)CO)S(=O)(=O)c2ccc(C#Cc3ccccc3F)cc2O[C@@H]1CN(C)CC1CCOCC1`, the cytotoxicity call was “inactive”. Consider `CCCCC(=O)OC1(C(=O)CO)C(C)CC2C3CCC4=CC(=O)C=CC4(C)C3(F)C(O)CC21C` (stereo not given), for which the cytotoxicity call was “inactive”. As for `O=C(O[C@@H]1O[C@@H]2COC(=O)c3cc(O)c(O)c(O)c3-c3c(cc(O)c(O)c3O)C(=O)O[C@H]2[C@H](OC(=O)c2cc(O)c(O)c(O)c2)[C@H]1OC(=O)c1cc(O)c(O)c(O)c1)c1cc(O)c(O)c(O)c1`, the cytotoxicity call is “active”. Then `COc1ccc(S(=O)(=O)N(C)C[C@@H]2Oc3ccc(NS(=O)(=O)c4ccccc4)cc3C(=O)N([C@@H](C)CO)C[C@@H]2C)cc1`, with “inactive”; and `Cc1ccc(S(=O)(=O)N(C)C[C@@H]2OCCCC[C@@H](C)Oc3ccc(NC(=O)Nc4ccccc4)cc3C(=O)N([C@@H](C)CO)C[C@H]2C)cc1`, with “active”; and `C[C@H](CO)N1C[C@H](C)[C@@H](CN(C)C(=O)Nc2cccc3ccccc23)Oc2c(NC(=O)CCCCCC(=O)Nc3ccccc3N)cccc2C1=O`, with “inactive”. On to `COc1ccc(CN(C)C[C@@H]2Oc3ccc(NC(=O)CCCN(C)C)cc3C(=O)N([C@@H](C)CO)C[C@H]2C)cc1`, for which the cytotoxicity call is “inactive”. For the compound `CCc1oc2ccccc2c1C(=O)c1cc(Br)c(O)c(Br)c1`, the cytotoxicity call was “active”. Next, `CNC[C@H]1OCCCC[C@@H](C)Oc2ccc(NC(=O)Nc3ccc(C(F)(F)F)cc3)cc2C(=O)N([C@H](C)CO)C[C@H]1C`: “inactive”; `C[C@@H]1CCCCO[C@H](CN(C)C(=O)C2CCCCC2)[C@H](C)CN([C@@H](C)CO)C(=O)c2cc(NC(=O)Nc3ccc4c(c3)OCO4)ccc2O1`: “inactive”.

Turning to `C[C@@H]1CN([C@H](C)CO)C(=O)c2c(c3ccccc3n2C)-c2ccccc2CO[C@H]1CN(C)S(=O)(=O)c1ccc(Cl)cc1`, the cytotoxicity call was “inactive”. Next, `C[C@@H]1CCCCO[C@@H](CN(C)C(=O)C2CCCCC2)[C@@H](C)CN([C@H](C)CO)C(=O)c2cc(NC(=O)c3ccncc3)ccc2O1`: “inactive”; `Cc1ccc(S(=O)(=O)Nc2ccc3c(c2)C(=O)N([C@H](C)CO)C[C@@H](C)[C@@H](CN(C)CC2CCCCC2)OCCCC[C@@H](C)O3)cc1`: “active”; `CC(=O)OC12COC1CC(O)C1(C)C(=O)C(O)C3=C(C)C(OC(=O)C(O)C(NC(=O)OC(C)(C)C)c4ccccc4)CC(O)(C(OC(=O)c4ccccc4)C21)C3(C)C.O.O.O` (stereo not given): “active”.
